# Measured values from PubChem BioAssay (Tox21).
# Records with an inconclusive call do not appear. Values without a mark were called inactive. Activity calls are given as the source filed them. Calls come from the whole dose curve; as a rule, active = well fitted cell-killing curve with a large enough effect in the repeat runs; inconclusive = weak or mixed curves; inactive = flat fitted curve, though single readings scatter.
# Assay: qHTS RealTime-Glo MT Cell Viability Assay in HepG2 cells - 16 hour (AID 1224885); note: nearly all actives have a fitted effect of over 50% in size
# Details: RealTime-Glo luminescence; series mostly up to 76.8 µM
# How it was run: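 Viability was tracked continuously by NanoLuc luminescence from prosubstrate reduced by living HepG2 cells, at successive time points over 40 h of compound exposure. Cells with reagent were preincubated 5 h at 37 °C before compound addition.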
# % is set by controls: 0 for no effect and ±100 for the full control effect.
Structure (SMILES),"activity change, negative = cytotoxic",outcome
CCn1cc(C(=O)O)c(=O)c2cnc(N3CCCC3)nc21,2.96% [at 6.97 µM],–
COP(=O)(O)OP(=O)(O)OC,–,inactive
CC(=O)CC(=O)OC(C)(C)C,–,inactive
COCCc1ccccn1,–,inactive
CCCC(=O)OC/C=C(\C)CCC=C(C)C,–,inactive
CCC(=O)CC,–,inactive
Cc1c(N)cccc1Cl,–,inactive
CN(C)CCCCl,–,inactive
O=C(Cn1ccnc1[N+](=O)[O-])NCc1ccccc1,–,inactive
CC(C)C[C@@H]1[C@H](c2ccccc2)OC(=O)N1CCCN1CCCCCC1,–,inactive
Cc1cc(C)c(C(=O)O)c(C)c1,–,inactive
CC(C)(C)NC[C@H](O)COc1cccc2c1CCCC2=O,–,inactive
CC1(C)O[C@H]2CC(=O)OC[C@]23[C@H]2CC[C@@]4(C)[C@H](c5ccoc5)OC(=O)[C@H]5O[C@]54[C@]2(C)C(=O)C[C@@H]13,–,inactive
C[C@@H](O)C(=O)O,–,inactive
Cc1ccc(C(=O)O)cc1[N+](=O)[O-],–,inactive
COC(C)(OC)OC,–,inactive
CC/C(C)=N\O[Si](C)(O/N=C(\C)CC)O/N=C(\C)CC,–,inactive
OC1OCCOC1O (centres undefined),–,inactive
CO/N=C(/C(=O)N[C@@H]1C(=O)N2C(C(=O)[O-])=C(C[n+]3ccn4ncccc43)CS[C@H]12)c1nsc(N)n1,–,inactive
N#Cc1ccccc1O,–,inactive
OCC1CCC(CO)CC1 (centres undefined),–,inactive
CC1=C(C(=O)O)N2C(=O)[C@@H](NC(=O)[C@H](N)c3ccccc3)[C@H]2SC1,–,inactive
COc1ccc(CCO)cc1,–,inactive
N[C@@H](CSCCCO)C(=O)O,0.578% [at 15.8 µM],–
